PMK inhibit: blocks S. pneumoniae phosphomevalonate kinase; purified PMK, PK/LDH-coupled NADH absorbance 340 nm; inhibition, % at 10 µM; 65,000 tested, 0.49% active;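 active means top-ranked compounds by inhibition in the single 10 µM screen, taking a fixed number of the strongest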
Autofluor 339: intrinsic fluorescence of library compounds, ex339/em460 – biochemical, MLSMR library, data from DPM-DC assay, artefact control, profiling panel; compound autofluorescence, ex339/em460 nm, NADH buffer; active compounds read high; 1 = no-compound wells, NADH background; fluorescence fold increase at 10 µM; 65,000 tested, 5.5% active;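 active means at 10 µM, mean starting fluorescence two-fold or more over control wells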;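 further: signal is the first read of a kinetic run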
NADH coupling: inhibition of NAD/NADH coupling enzymes, library profiling; coupled PK/LDH NADH assays, four targets; IC50, µM (titrated, usually from 10 µM); 65,000 tested, 0.02% active; AID 774;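 active means single-dose screening hits from any of four coupled enzyme assays that gave an IC50 when retested across doses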;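 further: the DPM-DC format reads NADH fluorescence rather than 340 nm absorbance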
Spn DPM-DC inh: blocks S. pneumoniae diphosphomevalonate decarboxylase; purified DPM-DC, PK/LDH coupled NADH fluorescence; calls only at 10 µM; 65,000 tested, 0.49% active;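 active means the 320 compounds with the highest percent inhibition in the single-dose primary screen, excluding strongly autofluorescent ones, cut at about 32% in these data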;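 further: kinetic rate of NADH fluorescence loss reporting ADP formed by the decarboxylase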
A340 absorber: absorbance at 340 nm; compound absorbance at 340 nm, fold over control; fold change at 10 µM; 65,000 tested, under 10 active;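 active means at 10 µM dose, initial 340 nm absorbance at least 2 fold that of control wells; inactive means change under 2 fold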;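 further: initial absorbance extrapolated from kinetic A340 decline of NADH oxidation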
MK inhibit: blocks S. pneumoniae mevalonate kinase. purified MK, PK/LDH-coupled NADH absorbance 340 nm. inhibition, % at 10 µM. 65,000 tested, 0.48% active. AID 555;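 active means ranked among the strongest by inhibition in the single 10 µM screen, a fixed top-ranked set picked for dose follow-up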
Of the large screens only hits and unclear results are named; the others gave an inactive call. Most compounds without a hit are left out; they make up all but 6.5% or so of the library.

COc1ccc(CN2C(=O)NC3(CCCCCC3)C2=O)cc1F	none
Cc1nn(-c2ccc(F)cc2)c2sc(C(=O)OC3CCOC3=O)cc12 (configuration not stated)	Autofluor 339 2.14 (not shown: Spn DPM-DC inh)
Cc1ccccc1-c1nc2cc(N)ccc2o1	Autofluor 339 3.1, Spn DPM-DC inh active
COC(=O)CC1C(=O)NCCN1C(=O)Nc1ccccc1 (configuration not stated)	none
Cn1c(=O)[nH]c(=O)c2c1nc(SCC(O)CO)n2Cc1ccccc1Cl (configuration not stated)	none
Cc1ccc2nc3c(cc(C(=O)NCC4CCCO4)n3C)c(=O)n2c1 (configuration not stated)	Autofluor 339 3 (not shown: Spn DPM-DC inh)
COCCNC(=O)c1ccc2c(c1)nc(C)n2-c1cc(OC)c(OC)c(OC)c1	none
CCCCn1c(SCC(=O)N2CCOCC2)nnc1-c1cccs1	none
O=c1[nH]c2cc3c(cc2cc1CN(Cc1cccs1)Cc1nnnn1Cc1ccco1)OCCO3	Autofluor 339 2.4
CN(C)c1oc(-c2ccco2)nc1C#N	Autofluor 339 4 (not shown: Spn DPM-DC inh)
COc1ccc(CN2CCC(C(=O)N3CCN(c4ccccc4F)CC3)CC2)cc1OC	MK inhibit 52
CN1CCN(C(=O)Cn2c(=O)oc3cc(S(=O)(=O)NCc4ccccc4)ccc32)CC1	none
COc1cccc(NC(=O)COc2ccc(N3CC(C(=O)NCC(C)C)CC3=O)cc2)c1 (configuration not stated)	none
FC(F)(F)c1cccc(CN2CCCCCC2)c1	MK inhibit 45
COc1ccccc1NC(=O)c1oc2ccccc2c1NC(=O)c1cc(OC)c(OC)c(OC)c1	Autofluor 339 3.2 (not shown: Spn DPM-DC inh)
CCC(=O)c1cc2c(cc1NC(=O)c1ccc(C)cc1)OCCO2	Autofluor 339 3.1 (not shown: Spn DPM-DC inh)
CC(C(=O)Nc1ccc2c(c1)OCO2)N(c1ccc(Cl)cc1)S(C)(=O)=O (configuration not stated)	none
C#CC1(O)CC(C)N(C)C(C)C1 (configuration not stated)	none
CN(C)c1ccc(C=NCCC2(O)CCOC(C)(C)C2)cc1 (configuration not stated)	none
N#Cc1cnn(-c2ccccc2)c1N	none
CC1(C)CC(NC(=O)C23CCC(C)(/C(=N/O)C2)C3(C)C)CC(C)(C)N1 (configuration not stated)	none
Cc1cc(-c2nc3ncccc3o2)ccc1NC(=O)CC(C)C	Autofluor 339 2.2 (not shown: Spn DPM-DC inh)
COC(=O)Cc1c(C)c2c(OCc3nn[nH]n3)cc(C)cc2oc1=O	Autofluor 339 3.78 (not shown: Spn DPM-DC inh)
Cc1oc2c(O)c(O)ccc2c(=O)c1-c1cnn(-c2ccccc2)c1	none
Cc1nn(-c2ccccc2)c2sc(C(=O)OC3CCOC3=O)cc12 (configuration not stated)	Autofluor 339 4.95 (not shown: Spn DPM-DC inh)
CCOC(=O)c1sc(C)c2c1NC1(CCCCC1)NC2=O	Autofluor 339 3.86 (not shown: Spn DPM-DC inh)
COc1cccc(OC)c1OCCCCN1CCCC1	MK inhibit 52.0
Cc1ccc(S(=O)(=O)c2cc3c(=O)n4cc(C)ccc4nc3n(CC3CCCO3)c2=N)cc1 (configuration not stated)	Autofluor 339 2.1
CC(C)C(=O)N1CCN(c2nc(-c3ccccc3)c3c(c2C#N)CCCC3)CC1	Autofluor 339 2.25 (not shown: Spn DPM-DC inh)
CCc1cc(C(=O)Cc2ccc(F)cc2)c(O)cc1O	none
CCCCOc1ncnc2c1[nH]c1ccc(F)cc12	Autofluor 339 2.68
CCS(=O)(=O)C(=C(Nc1ccc(OC)cc1)Nc1ccc(OC)cc1)S(=O)(=O)CC	none
O=c1c2c(nc3c(-c4ccc(Cl)cc4)c[nH]n13)CCCC2	Autofluor 339 4.1 (not shown: Spn DPM-DC inh)
CCSc1nnc(-c2cccs2)o1	none
N#Cc1c(-c2cccs2)cc(-c2cccnc2)nc1N	Autofluor 339 3.8 (not shown: Spn DPM-DC inh)
O=C(OCc1c(Cl)cccc1Cl)c1cccnc1	none
CC(C)C(=O)Nc1ccc2c(c1)C(=O)N(CCC(=O)O)C2=O	Autofluor 339 2.3 (not shown: Spn DPM-DC inh)
CN(C)c1oc(-c2ccc(OCc3ccc(Cl)cc3)cc2)nc1C#N	Autofluor 339 3.3
FC(F)(F)c1ccc(N2CCOCC2)c(Nc2nc3ccccc3n3cnnc23)c1	Autofluor 339 2.47
Cc1cccc(OCC(=O)Nc2ccc(N3CCCC3)cc2)c1C	none
Cc1ccc2nc3ccc(N4CCCC4)nn3c(=O)c2c1	none
Cc1ccc(N2CCN(c3cc(C)nc4c5c(C)cc(C)nc5nn34)CC2)cc1	none
O=C1CC(c2ccccc2)CC(O)=C1C=NCC1CCCO1 (configuration not stated)	PMK inhibit 38
COc1ccc(-c2ccc(-c3noc(-c4ccccc4OC)n3)c(OC)n2)cc1	Autofluor 339 2.95 (not shown: Spn DPM-DC inh)
CCN1C(=O)c2ccccc2S(=O)(=O)c2ccc(C(=O)NCc3cccnc3)cc21	none
CCOC(=O)c1cnc2cc3c(cn2c1=O)CCCC3	Autofluor 339 5 (not shown: Spn DPM-DC inh)
CCN(CC)c1ncnc2sc(C(=O)N3CCN(c4ccccc4)CC3)c(C)c12	none
CN1CCc2c(sc3c2c(=O)n(-c2ccccc2)c2nnc(SCc4ccccc4F)n32)C1	none
CCCCn1nc(NC(=O)c2cccs2)c2cc3cc(OC)ccc3nc21	Autofluor 339 3.64 (not shown: Spn DPM-DC inh)
COc1ccc(N2C(=O)c3ccccc3NC23CCCCC3)cc1	Autofluor 339 2.2 (not shown: Spn DPM-DC inh)
CCc1cc(=O)oc2cc(C)cc(OCc3nn[nH]n3)c12	Autofluor 339 3.83 (not shown: Spn DPM-DC inh)
N#Cc1cnc(SCCc2ccccc2)nc1N	none
CN(c1ccccc1)S(=O)(=O)c1ccc(C(=O)OCC(=O)N2CCOCC2)cc1	none
CCCc1nc(N2CCOCC2)c(C#N)c2c1CCCC2	none
Cc1oc2c(CN3CCCC3)c(O)ccc2c(=O)c1-c1ccc(Br)cc1	Autofluor 339 3.78 (not shown: Spn DPM-DC inh)
CC1=C(C(=O)N2CCOCC2)C(c2ccccc2F)C2=C(CC(C)(C)CC2=O)N1 (configuration not stated)	Autofluor 339 4.84 (not shown: Spn DPM-DC inh)
CC(NC(=O)Cc1cccs1)C(c1cccs1)N1CCN(c2ccccc2F)CC1 (configuration not stated)	none
COC(=O)Cn1c(CCC(=O)O)ccc1-c1ccccc1	Autofluor 339 2.2 (not shown: Spn DPM-DC inh)
CCOC(=O)c1oc2ccccc2c1NC(=O)c1ccccc1OC	none
Cc1nn(C(=O)c2ccccc2)c2c1C(=O)CC(C)(C)C2	none
CC(C)OC(=O)CC(=O)CSc1nc2c(cc1C#N)CCC2	Autofluor 339 3.7 (not shown: Spn DPM-DC inh)
CN(Cc1ccccc1)c1oc(-c2ccco2)nc1C#N	Autofluor 339 3.9 (not shown: Spn DPM-DC inh)
O=C1c2oc3ccccc3c(=O)c2C(c2ccc(Cl)cc2)N1c1ncccn1 (configuration not stated)	none
COC(=O)c1c(NC(=O)c2ccco2)sc(C)c1C	Autofluor 339 2.1 (not shown: Spn DPM-DC inh)
O=C(CCCN1C(=O)c2cccnc2C1=O)N1CC(=O)N(CCc2ccccc2)C(=O)C1	none
COc1cc(OC)c(C2C3=C(CCCC3=O)Nc3nc4ccccc4n32)cc1OC (configuration not stated)	none

Screening data (PubChem)
